Results on 25 molecules are retold here after PubChem BioAssay (EPA / NIEHS).

Each structure is given as a SMILES string. Inconclusive results are not listed. Active and inactive are the calls of the source. How the source made its calls: active means hit-call score of the fitted dose curve at least 0.9, where 1 is the maximum; inconclusive means response in the unintended direction; inactive means score below 0.9.

The AC50 is the concentration at which the activity in the assay is half-maximal.

The experiment can be described thus: CCTE_Deisenroth_AIME_384WELL_CTox_Inactive: Cytotoxicity Assessment (CTOX) in CCTE's 384-well Estrogen Receptor Transactivation Assay without AIME metabolic competence (metabolism negative), Deisenroth Lab (AID 2284039).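 Further: cell viability via live-cell protease substrate cleaved to fluorescent probe; cells exposed 24 h to medium preincubated 2 h with alginate-water beads without S9.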 As to the method:
CCTE_Deisenroth_AIME_384WELL (AIME metabolism assay) is a cell-based, single-readout assay that uses VM7Luc4E2, a human mammary gland/breast cell line, with measurements taken at 24 hour after chemical dosing in a 384-well plate.CCTE_Deisenroth_AIME_384WELL_CTox_Inactive is one of four assay components measured or calculated from the CCTE_Deisenroth_AIME_384WELL assay. It is designed to make measurements of a protease substrate, a type of viability indicator, as detected with substrate cleavage to a fluorescent probe in living cells.CCTE_Deisenroth_AIME_384WELL_CTox_Inactive is a component of the CCTE_Deisenroth_AIME_384WELL assay that measures the effect of retroftting the VM7Luc ERTA assay with the Alginate Immobolization of Metabolic Enzymes (AIME) metabolism method. AIME is optimized to impart phase I hepatic metabolism using phenobarbital/beta-naphthoflavone induced hepatic S9 from male Sprague Dawley rats. Parent chemicals are incubated for 2 hours in the AIME assay prior to transfer to the VM7Luc ERTA assay plate. […] This endpoint evaluates cytotoxicity in metabolism negative mode. Using a type of flourescent probe in VM7Luc cells, loss-of-signal activity can be used to understand loss of viability. This assay endpoint, CCTE_Deisenroth_AIME_384WELL_CTox_Inactive, was analyzed with bidirectional fitting in the ERTA assay.
The AIME procedure consists of a preparative "pre-stamping" step using a barium chloride/poly-L-lysine (PLL) solution followed by "stamping" the lid in alginate-hepatic S9 (metabolism positive) or alginate-water (metabolism negative) to form microspheres. Once stamping is completed, the AIME lids are placed in duplicate microplates (metabolism positive or negative) containing chemical solutions and incubated for two hours to facilitate metabolic reactions. The conditioned medium, containing parent chemical or metabolites, is then transferred to the cell-based VM7Luc Estrogen Receptor Transactivation Assay (ERTA) for 24 hours. A typical experimental design tests a 10-point concentration series (0.002 - 200 uM) for 8 compounds (96-well format)1 or 32 compounds (384-well format)2 in single technical replicate. AIME assay controls include trans-stilbene (bioactivated control) and ethylparaben (bioinactivated control). ERTA assay plate controls include 17-beta estradiol (positive control) and DMSO (solvent control). Experiments typically comprise a minimum of four experimental replicates (n=4).
Take `CCC(=NOC/C=C/Cl)C1=C(O)CC(C2CCOCC2)CC1=O` (stereo not given): the outcome was inactive.

Regarding `CON=C(C(=O)OC)c1ccccc1CON=C(C)c1cccc(C(F)(F)F)c1`, the molecule was called inactive.

Consider `CCCSP(=O)(OCC)Oc1ccc(Br)cc1Cl` (stereo not given), for which the outcome was inactive.

In the case of `COP(=O)(NC(C)=O)SC` (stereo not given), the outcome was inactive.

As for `COP(=O)(OC)SCn1c(=O)oc2cc(Cl)cnc21`, the AC50 was 100 µM (active).

As to `Nc1nc(N)nc(NC2CC2)n1`, the molecule was called inactive.

Take `CC1(C(=O)Nc2ccc(O)c(Cl)c2Cl)CCCCC1`: the molecule was called inactive.

For the molecule `N#CSCSC#N`, the molecule was called inactive.

As for `CSc1nc(NC(C)C)nc(NC(C)C)n1`, the call was inactive.

With `C#CCC1=C(C)C(OC(=O)C2C(C=C(C)C)C2(C)C)CC1=O` (stereo not given), the concentration at half-maximal activity (AC50) is 144 µM (active).

As for `CC1=NNC(=O)N(/N=C/c2cccnc2)C1`, the outcome was inactive.

Turning to `COc1ccc(C(=CC(=O)N2CCOCC2)c2ccc(Cl)cc2)cc1OC`, the call was inactive.

With `CCC(=O)Nc1ccc(Cl)c(Cl)c1`, the outcome was inactive.

Regarding `CC(COc1ccc(Oc2ccccc2)cc1)Oc1ccccn1` (stereo not given), the result was inactive.

As for `CN(C)[C@@H]1C(=O)C(C(N)=O)=C(O)[C@@]2(O)C(=O)C3=C(O)c4c(O)cccc4[C@@](C)(O)[C@H]3[C@H](O)[C@@H]12`, the outcome was inactive.

Take `CCOP(=O)(SC(C)CC)N1CCSC1=O` (stereo not given): the molecule was called inactive.

`CCOP(=S)(OCC)Oc1ccc2c(C)c(Cl)c(=O)oc2c1`: the result was inactive.

In the case of `O=C(O)c1cc(Oc2ccc(C(F)(F)F)cc2Cl)ccc1[N+](=O)[O-]`, the molecule was classed as inactive.

For the molecule `CCOP(=S)(OCC)SCCSCC`, the outcome was inactive.

`O=[N+]([O-])c1cc(C(F)(F)F)c(Cl)c([N+](=O)[O-])c1Nc1ncc(C(F)(F)F)cc1Cl`: the AC50 was 142 µM (active).

`CCC(CC)Nc1c([N+](=O)[O-])cc(C)c(C)c1[N+](=O)[O-]`: the outcome was inactive.

As to `CC(C)N(C(=O)SCC(Cl)=C(Cl)Cl)C(C)C`, the call was inactive.

For `CCOP(=O)(NC(C)C)Oc1ccc(SC)c(C)c1` (stereo not given), the molecule was called inactive.

`C#CC(C)(C)NC(=O)c1cc(Cl)cc(Cl)c1`: the outcome was inactive.

In the case of `CC(C1CC1)C(O)(Cn1cncn1)c1ccc(Cl)cc1` (stereo not given), the result was inactive.
